mHTT CaM bind: mutant huntingtin-calmodulin interaction inhibitors – biochemical, AlphaScreen, primary screen. P42858. AlphaScreen His-mHTT/GST-CaM binding, luminescence. inhibition, % at 15 µM. 3.6% of 190,000 active. AID 1671202, 2021;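 further: 0% = both proteins with DMSO and 100% = one protein alone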
Pf apPOL inh: Pf-apPOL inhibitors, biochemical, fluorescence; inhibition, % at 10 µM; Plasmodium falciparum apicoplast DNA polymerase (apPOL); Recombinant Pf-apPOL, molecular beacon fluorescence, 1.5 h; 0.25% of 210,000 active
* hit, by the source's call; . = no result shown. Sampled rows, rich in hits. Any-hit rate of the full collection: about 3.5%. No stated cut-off is given here; in the data, active means inhibition above about 50%; inactive means the rest.

SMILES	mHTT CaM bind	Pf apPOL inh
CCC(=O)NC(c1ccco1)c1ccc2cccnc2c1O (stereo unspecified)	100*	3
CCOc1ccccc1NC(=O)N1CCC2(CC1)Nc1cc(F)ccc1-n1cccc12	52*	4
O=C(Oc1ccc2c(c1)OC(=Cc1ccco1)C2=O)c1ccccc1	9	-1
CCCn1c(C2CCN(C(=O)C(C)C)C2)nc2cccnc21 (stereo unspecified)	-6	-3
Cc1ccc(-n2c(C)ccc2C)c([N+](=O)[O-])c1	67*	-2
Cc1ccc(C2=NNC(C(O)C(O)C(O)C(C)O)S2)cc1 (stereo unspecified)	-2	.
O=C(c1cccc(F)c1)N1CCCC(c2ccnc(Nc3ccccc3)n2)C1 (stereo unspecified)	18	0
CCOC(=O)N1CCC2(CC1)N=C(c1ccc3c(c1)OCO3)CC(c1ccccc1O)N2 (stereo unspecified)	21	6
Cc1ccccc1NC(=O)Cc1nc(-c2ccccn2)n[nH]1	100*	-10
Cc1c(Cc2ccc(Cl)cc2)c(NCCCn2ccnc2)n2c(nc3ccccc32)c1C#N	-5	1
O=[N+]([O-])c1ccccc1CNC1CCCCC1	-5	0
O=C1c2ccccc2C(=O)C1(c1ccccc1)C(C[N+](=O)[O-])c1ccc2c(c1)OCO2 (stereo unspecified)	0	-3
COc1ccccc1NC(=O)CC1COc2ccccc2NC1=O (stereo unspecified)	-4	0
COc1cccc(-c2nc(C3CCN(C(=O)Cc4c[nH]c5ccccc45)CC3)no2)c1	65*	-3
Cc1nc(C2CCN(Cc3ccccn3)CC2)n[nH]1	99*	-9
COc1cc(/C=C2\C(=O)NN(c3ccc(Cl)c(Cl)c3)C2=O)cc([N+](=O)[O-])c1O	49	-6
O=C1C=CC(=NOC(=O)c2ccc([N+](=O)[O-])cc2)C=C1	7	-10
O=C(Cc1noc2ccccc12)N1CCN(c2ccc(-n3cccn3)nn2)CC1	-10	-6
O=c1c(-c2ccc(O)cc2)coc2cc(O)cc(O)c12	.	-2
COc1cc(OC)cc(C(=O)Nc2nc(-c3ccccn3)cs2)c1	100*	-6
COc1ccc(C2CC(C(F)(F)F)n3nc(C(=O)Nc4cccnc4)cc3N2)cc1 (stereo unspecified)	14	55*
O=C1CCC(=O)N1c1ccc(Sc2ccc([N+](=O)[O-])cc2)cc1	5	-4
CCOc1ccc(C2=NC3(CCN(C(C)C)CC3)NC(c3ccccc3O)C2)cc1 (stereo unspecified)	8	5
O=C(c1ccc(Cn2cncn2)cc1)N1CCc2ccccc21	-1	-7
Cc1ccc[n+](C2C(c3ccc([N+](=O)[O-])cc3)C(C#N)=C(S)NC2(O)C2CC2)c1 (stereo unspecified)	84*	-1
SMILES	mHTT CaM bind	Pf apPOL inh
NC(=O)c1ccc(Oc2cccc(Oc3ccc(C(N)=O)cc3)c2)cc1	-1	1
COc1cccc(C2=NC3(CCN(C)CC3)NC(c3cc(Cl)ccc3O)C2)c1 (stereo unspecified)	52*	-4
CCCc1ccc(Oc2c(-c3ccc(O)cc3O)n[nH]c2C)cc1	80*	-3
CCC1(C)CC(C(CC#N)c2ccc(C)cc2)CCO1 (stereo unspecified)	-5	-3
CCN1C(=Cc2c3ccccc3cc[n+]2CC)C=Cc2ccccc21	63*	0
O=C(C1CCCCC1)N1CCC(O)(c2ccccc2)C(N2CCCC2)C1 (stereo unspecified)	51*	-11
CC1=NN(c2cccc(F)c2)C(=O)/C1=C/c1ccc(N(C)C)cc1	10	-10
CC(=O)NC(c1ccccc1)c1cc(Cl)c2cccnc2c1O (stereo unspecified)	100*	1
CC(C)=CCC/C(C)=C/CC(C)(C)CNCCN1CCNCC1	85*	-5
CCOc1ccc(-c2cccc(NC(=O)c3ccc(F)cc3F)c2)nn1	-1	2
Cc1nc2scc(C)n2c(=O)c1NC(=O)c1ccc(Cl)cc1	-4	1
CC12CC(NC(=O)N1c1ccc(C(=O)NCc3ccco3)cc1)c1ccccc1O2 (stereo unspecified)	10	-21
COC(=O)c1ccc(NC(=O)C2CC(=O)N(CCc3c[nH]c4ccc(F)cc34)C2)cc1 (stereo unspecified)	59*	2
Cc1nnc(-c2ccccc2)n1-c1ccc([N+](=O)[O-])cc1	8	-2
COc1ccc(C=C2Oc3cc(OCC(=O)c4ccc(OC)cc4)ccc3C2=O)cc1	-1	-3
CC(=O)N1CCN(CC(=O)N2N=C(c3ccc(C)c(C)c3)CC2c2ccccc2)CC1 (stereo unspecified)	47	4
Cc1ccc(/C=c2\sc3n(c2=O)C(N)=C(C#N)C(c2ccc(C)o2)C=3C#N)o1 (stereo unspecified)	59*	7
CCCCNC(=O)c1cnn2c(C)c(Cc3ccccc3C)c(C)nc12	44	-6
CC(=O)NC(c1cccs1)c1cc([N+](=O)[O-])c2cccnc2c1O (stereo unspecified)	100*	0
N#C/C(=C\c1ccc(-c2ccc(Cl)c(Cl)c2)o1)c1[nH]nc(N)c1C#N	95*	-7
Fc1ccccc1Nc1ncc2c(n1)CCN(Cc1ccc3c(c1)OCCO3)C2	19	-4
COc1cc(/C=C2\NC(=O)NC2=O)ccc1OCC(N)=O	2	-5
CC1(C)CCC(C)(C)c2cc3c(cc21)C(C)(C)CCC3(C)C	.	-8
COc1ccc(-c2nc3cccnc3n2C2CCN(C(=O)c3ccc(OC)nc3)C2)cc1 (stereo unspecified)	3	-5
O=C(Nc1cc(-c2ccco2)nn1CCO)c1ccc(S(=O)(=O)N2CCOCC2)cc1	26	8
SMILES	mHTT CaM bind	Pf apPOL inh
COc1cc(C=Nn2cnc3c(sc(=S)n3C)c2=O)ccc1O	.	-3
O=C(CN1CCOCC1)N1N=C(c2ccc(F)cc2)CC1c1ccccc1F (stereo unspecified)	14	-4
COc1ccc(C2=NC(C(C)C)NC(c3ccccc3O)C2)cc1OC (stereo unspecified)	78*	-4
CCOc1ccc(CN2CCc3nc(Nc4ccc5c(c4)OCO5)ncc3C2)cc1OCC	3	-2
CCOc1cc(/C=C2\C(=O)NN(c3ccc(C)c(Cl)c3)C2=O)cc(Cl)c1OCC	41	-11
CCCn1cc(C2=CCN(C(=O)NCC3CCCO3)CC2)c2cccnc21 (stereo unspecified)	6	-10
CC12CCC3c4ccc(O)cc4CCC3C1CC(=Cc1ccccc1)C2O (stereo unspecified)	97*	-11
Cc1ccc(NC(=O)CN(C)S(=O)(=O)c2ccc3[nH]c4c(c3c2)CCCC4)cc1	48	0
O=C(Cc1ccccc1)NC1CCCCCC1	-5	-4
CC(=O)Nc1ccc(N=Cc2ccc(Br)c([N+](=O)[O-])c2)cc1	13	-2
CCN(c1cccc(F)c1)S(=O)(=O)c1ccc2nnc(C)n2c1	-5	-2
Cc1ccc(-c2nc3ccccc3s2)cc1NC(=O)c1ccco1	0	-7
COc1cccc(CNS(=O)(=O)c2ccc3[nH]c(=O)sc3c2)c1	5	4
O=C(C1CC1)N1CCc2cc(Br)cc(S(=O)(=O)Nc3ccc(Cl)cc3)c21	30	-5

Source: PubChem BioAssay (University of Kansas High Throughput Screening Laboratory)
